Measured values: PubChem BioAssay AID434961 (Broad Institute, 2010)
In all, about 7,700 compounds went through this assay and about 15 (0.2%) were called active. Another 6% or so got no clear call; they are omitted.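 Rule for the calls: active = more than half of replicate wells with inhibition above about 18% (limit read from the data, passing the limit was not always enough); inconclusive = exactly half of replicate wells above that limit; inactive = fewer than half of replicates above it.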 This excerpt belongs to a sample that is enriched for actives.

Target: Regulator of chromosome condensation (Homo sapiens) + GTP-binding nuclear protein Ran (Homo sapiens) + Importin subunit beta-1 (Homo sapiens) (UniProt P18754+P62826+Q14974)
Assay: inhibitors of Ran–importin-beta complex formation, primary screen, biochemical, CFP-Ran/YFP-importin-beta FRET, RCC1, cell-free (AID 434961);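 note: 0% = DMSO wells and 100% inhibition = RanGDP control wells on each plate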
Details: active compounds read high, concentration not given here

inhibition, inactive:
C[C@@H]1CCCCO[C@H](CN(C)Cc2ccncc2)[C@H](C)CN([C@H](C)CO)C(=O)c2cc(NS(C)(=O)=O)ccc2O1 0.0179%
Cc1noc(C)c1NC(=O)Nc1ccc2c(c1)CC(=O)N([C@H](C)CO)C[C@@H](C)[C@@H](CN(C)C(=O)NC(C)C)O2 0.926%
Cc1ccc(S(=O)(=O)Nc2ccc3c(c2)CC(=O)N([C@H](C)CO)C[C@@H](C)[C@@H](CN(C)C(=O)Nc2c(C)noc2C)O3)cc1 1.18%
C[C@H]1CN([C@@H](C)CO)C(=O)c2cccc(NC(=O)c3cnccn3)c2O[C@@H]1CN(C)C(=O)Nc1ccccc1 -1.79%
C[C@H]1CCCCO[C@H](CN(C)C(=O)C2CCCCC2)[C@@H](C)CN([C@@H](C)CO)C(=O)c2cc(NS(=O)(=O)c3cccs3)ccc2O1 2.26%
C[C@@H]1CN([C@H](C)CO)C(=O)c2cc(NC(=O)c3ccncc3)ccc2O[C@@H](C)CCCCO[C@H]1CN(C)Cc1ccc(C(=O)O)cc1 -0.563%
COc1ccc(NC(=O)Nc2ccc3c(c2)C(=O)N([C@H](C)CO)C[C@H](C)[C@@H](CN(C)C)O3)cc1 -2.6%
COc1ccc(CN(C)C[C@@H]2Oc3c(NS(=O)(=O)c4ccc(OC)cc4)cccc3C(=O)N([C@@H](C)CO)C[C@H]2C)cc1 0.462%
C[C@@H]1CCCCO[C@@H](CN(C)C(=O)Nc2cccc3ccccc23)[C@@H](C)CN([C@@H](C)CO)C(=O)c2cc(N(C)C)ccc2O1 2.86%
Cc1noc(C)c1NC(=O)N(C)C[C@H]1Oc2c(NS(=O)(=O)c3ccccc3)cccc2C(=O)N([C@H](C)CO)C[C@@H]1C 4.19%
C[C@H]1CN([C@@H](C)CO)C(=O)CCCn2cc(nn2)CO[C@H]1CN(C)S(=O)(=O)c1ccc(Oc2ccccc2)nc1 0.77%
C[C@@H]1CCCCO[C@@H](CN(C)Cc2ccccc2)[C@H](C)CN([C@@H](C)CO)C(=O)c2cc(NS(=O)(=O)c3ccccc3)ccc2O1 1.85%
C[C@@H]1CN([C@@H](C)CO)C(=O)c2cc(NS(=O)(=O)c3cccs3)ccc2O[C@@H]1CN(C)C(=O)Nc1ccc(F)cc1 -0.701%
C[C@@H]1CN([C@H](C)CO)C(=O)c2cc(NC(=O)c3ccncc3)ccc2O[C@@H](C)CCCCO[C@H]1CN(C)S(=O)(=O)c1ccc(F)cc1 0.556%
COc1ccc(NC(=O)Nc2ccc3c(c2)C(=O)N([C@@H](C)CO)C[C@H](C)[C@H](CN(C)C)O3)cc1 4.32%
C[C@@H]1CCCCO[C@@H](CN(C)C(=O)C2CCCCC2)[C@@H](C)CN([C@@H](C)CO)C(=O)c2cc(NC(=O)Nc3ccccc3)ccc2O1 -1.24%
COc1ccc(NC(=O)Nc2ccc3c(c2)C(=O)N([C@H](C)CO)C[C@@H](C)[C@@H](CN(C)S(=O)(=O)c2cn(C)cn2)O3)cc1 0.222%
C[C@H]1CN([C@@H](C)CO)C(=O)c2cccc(NC(=O)C3CCOCC3)c2O[C@H]1CN(C)Cc1ccc(Oc2ccccc2)cc1 5.74%
C[C@@H]1CN([C@@H](C)CO)C(=O)c2cc(NC(=O)Nc3ccc4c(c3)OCO4)ccc2O[C@@H]1CN(C)C -2.36%
C[C@H]1CCCCO[C@@H](CN(C)S(=O)(=O)c2ccccc2)[C@@H](C)CN([C@@H](C)CO)C(=O)c2cc(N(C)C)ccc2O1 1.05%
C[C@H]1CN([C@@H](C)CO)C(=O)c2cccc(NC(=O)c3ccc(-c4nccs4)cc3)c2O[C@@H]1CN(C)C(=O)Nc1ccccc1 0.856%
CNC[C@H]1Oc2ccc(NC(=O)NC(C)C)cc2CC(=O)N([C@H](C)CO)C[C@H]1C -4.07%
C[C@@H]1CN([C@H](C)CO)C(=O)c2cc(NC(=O)Cc3ccccc3)ccc2O[C@@H]1CN(C)C(=O)NC1CCCCC1 1.32%
COc1ccc(CN(C)C[C@H]2Oc3ccc(NC(=O)Nc4c(C)noc4C)cc3CC(=O)N([C@H](C)CO)C[C@@H]2C)cc1 -6.52%
C[C@H]1CN([C@@H](C)CO)C(=O)Cc2cc(NS(=O)(=O)c3ccccc3)ccc2O[C@@H]1CN(C)Cc1ccc2c(c1)OCO2 0.885%
COc1ccc(CN(C)C[C@@H]2Oc3c(NS(=O)(=O)c4cn(C)cn4)cccc3C(=O)N([C@H](C)CO)C[C@@H]2C)cc1 -1.87%
C[C@@H]1CN([C@H](C)CO)C(=O)c2cc(NC(=O)c3ccncc3)ccc2O[C@@H]1CN(C)C 0.131%
C[C@@H]1CN([C@@H](C)CO)C(=O)c2cccc(NS(C)(=O)=O)c2O[C@H]1CN(C)S(=O)(=O)c1cn(C)cn1 0.88%
C[C@H](CO)N1C[C@H](C)[C@@H](CN(C)C(=O)NC2CCCCC2)Oc2ccc(N(C)C)cc2C1=O 3.39%
C[C@@H]1CN([C@H](C)CO)C(=O)Cc2cc(N(C)C)ccc2O[C@H]1CN(C)Cc1ccc(C(F)(F)F)cc1 -0.721%
C[C@@H]1CN([C@H](C)CO)C(=O)c2cc(NS(=O)(=O)c3ccccc3)ccc2O[C@@H](C)CCCCO[C@@H]1CN(C)Cc1ccc2c(c1)OCO2 -2.27%
Cc1noc(C)c1NC(=O)Nc1ccc2c(c1)CC(=O)N([C@H](C)CO)C[C@@H](C)[C@H](CN(C)S(=O)(=O)c1ccccc1)O2 0.923%
COc1ccc(S(=O)(=O)N(C)C[C@H]2Oc3c(NC(=O)C4CC4)cccc3C(=O)N([C@@H](C)CO)C[C@@H]2C)cc1 -1.54%
C[C@@H]1CN([C@H](C)CO)C(=O)c2cc(NC(=O)Nc3ccccc3)ccc2O[C@@H](C)CCCCO[C@H]1CN(C)S(=O)(=O)c1ccc(F)cc1 4.18%
C[C@@H]1CCCCO[C@@H](CN(C)C(=O)CCC(F)(F)F)[C@H](C)CN([C@@H](C)CO)C(=O)c2cc(NC(=O)CCC(F)(F)F)ccc2O1 -1.98%
C[C@@H]1CCCCO[C@@H](CN(C)C(=O)c2ccncc2)[C@@H](C)CN([C@@H](C)CO)C(=O)c2cc(NS(=O)(=O)c3cccs3)ccc2O1 -2.75%
COc1ccc(S(=O)(=O)Nc2cccc3c2O[C@H](CN(C)Cc2ccc4c(c2)OCO4)[C@@H](C)CN([C@@H](C)CO)C3=O)cc1 1.75%
C[C@@H]1CN([C@H](C)CO)C(=O)CCCn2cc(nn2)CO[C@@H]1CN(C)C(=O)Nc1ccc(N2CCCCC2)cc1 10.6%
C[C@@H]1CN([C@@H](C)CO)C(=O)c2cccc(NC(=O)c3cnccn3)c2O[C@H]1CN(C)C(=O)NC1CCCCC1 0.00388%
C[C@@H]1CN([C@@H](C)CO)C(=O)c2cc(NC(=O)CCCN(C)C)ccc2O[C@@H](C)CCCCO[C@H]1CN(C)Cc1ccc2c(c1)OCO2 7.22%
C[C@@H]1CCCCO[C@@H](CN(C)S(=O)(=O)c2cccs2)[C@H](C)CN([C@H](C)CO)C(=O)c2cc(NS(C)(=O)=O)ccc2O1 -1.23%
Cc1noc(C)c1NC(=O)N(C)C[C@@H]1OCCCC[C@@H](C)Oc2ccc(NC(=O)Cc3ccccc3)cc2C(=O)N([C@@H](C)CO)C[C@@H]1C 4.99%
Cc1noc(C)c1NC(=O)N(C)C[C@@H]1Oc2ccc(N(C)C)cc2CC(=O)N([C@H](C)CO)C[C@@H]1C 1.55%
C[C@@H]1CCCCO[C@@H](CN(C)Cc2ccccc2)[C@@H](C)CN([C@H](C)CO)C(=O)c2cc(N(C)C)ccc2O1 -4.07%
COc1ccc(CN(C)C[C@@H]2OCCCC[C@H](C)Oc3ccc(NC(=O)Nc4c(C)noc4C)cc3C(=O)N([C@H](C)CO)C[C@@H]2C)cc1 0.0847%
C[C@H]1CN([C@@H](C)CO)C(=O)c2cccc(NS(=O)(=O)c3ccc(Cl)cc3)c2O[C@@H]1CN(C)C(=O)Nc1ccc(F)cc1 0.723%
CNC[C@H]1Oc2c(cccc2N(C)C)C(=O)N([C@H](C)CO)C[C@H]1C -1.15%
C[C@H]1CN([C@@H](C)CO)C(=O)c2cccc(NS(=O)(=O)c3cn(C)cn3)c2O[C@@H]1CN(C)C 0.914%
Cc1noc(C)c1S(=O)(=O)Nc1ccc2c(c1)CC(=O)N([C@H](C)CO)C[C@H](C)[C@H](CN(C)C(=O)Nc1cccc3ccccc13)O2 5.9%
CNC[C@@H]1OCCCC[C@@H](C)Oc2ccc(N)cc2C(=O)N([C@H](C)CO)C[C@H]1C 0.828%
C[C@@H]1CN([C@H](C)CO)C(=O)Cc2cc(NS(=O)(=O)c3cn(C)cn3)ccc2O[C@H]1CN(C)CC1CC1 1.45%
COc1ccc(NC(=O)Nc2ccc3c(c2)C(=O)N([C@@H](C)CO)C[C@H](C)[C@@H](CN(C)S(=O)(=O)c2cn(C)cn2)O3)cc1 1.4%
CNC[C@H]1Oc2ccc(NC(=O)Cc3ccccc3)cc2C(=O)N([C@H](C)CO)C[C@@H]1C -10.8%
C[C@H](CO)N1C[C@H](C)[C@H](CN(C)CC2CC2)Oc2c(NC(=O)c3ccc(-c4nccs4)cc3)cccc2C1=O -0.371%
CNC[C@@H]1Oc2ccc(NC(=O)CCC(F)(F)F)cc2C(=O)N([C@@H](C)CO)C[C@H]1C 2.65%
